# Measurements as given in PubChem BioAssay (NCATS).
# Results filed as inconclusive are left out. Entries that show only a call come without a potency. The source made the active and inactive calls. Unless noted, calls come from the whole dose curve; as a rule, active = well fitted curve in the direction sought with a large enough effect; inconclusive = small, poorly fitted or top-dose-only effect, or another doubt; inactive = no such curve, though single readings can be large; an effect the other way counts as inactive or inconclusive.
# Legend:
# [1] = P-glycoprotein substrates identified in KB-8-5-11 adenocarcinoma cell line, qHTS therapeutic library screen (AID 1346987); note: nearly all actives have a fitted effect of over 65% in size; note: potency is the fitted concentration of half-maximal effect
# Outline: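 KB-8-5-11, a colchicine-selected P-gp-overexpressing KB-3-1 subline, was grown without colchicine for the assay. Cells were seeded at 500 cells/well, dosed in concentration-response and incubated 72 h at 37 degree C, 5% CO2. Viability was read by CellTiter-Glo luminescence.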
# [2] = system: Zika virus NS2B-NS3 protease (linked construct); experiment: Primary screen NINDS Rhodamine qHTS for Zika virus inhibitors (AID 1347160); note: nearly all actives have a fitted effect of over 55% in size
# Outline: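 Kinetic fluorescence (Ex 480 nm, Em 540 nm) over 15 min with 1.5 microM Rhodamine110 peptide and 25 nM linked protease.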
# [3] = target: Calcium and integrin-binding protein 1 (Homo sapiens) (UniProt Q99828); experiment: Primary qHTS for Identification of Calcium Integrin Binding Protein 1 (CIB1) Competitor (AID 1508620);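 note: GST tagged CIB1 binding a fluorescein labelled alphaIIb integrin peptide tracer; top concentration of the series differs between compounds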
# Sequence of Calcium and integrin-binding protein 1 (Homo sapiens) (Q99828 whole entry, looked up): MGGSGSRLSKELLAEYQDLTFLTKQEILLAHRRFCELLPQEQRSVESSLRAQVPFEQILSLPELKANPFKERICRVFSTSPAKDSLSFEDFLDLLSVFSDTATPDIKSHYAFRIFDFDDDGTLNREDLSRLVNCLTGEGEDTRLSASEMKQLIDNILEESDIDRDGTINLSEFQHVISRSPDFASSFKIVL
# Outline: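 Fluorescence polarization competition: GST-tagged CIB1 (1 uM final) preincubated with compound 15 min at room temperature, then FITC-labelled alphaIIb peptide (100 nM final) added. After 15 min at room temperature, polarization read at Ex 480/Em 540.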
# [4] = Primary qHTS for inhibitors of nuclear receptor binding SET domain protein 2 (NSD2) in an RCH-ACV wild type WT cells (2C) (AID 1645877); note: potency is the fitted concentration of half-maximal effect; nearly all actives have a fitted effect of over 70% in size
# [5] = target: Glutathione peroxidase 1 (Homo sapiens) (UniProt P07203); experiment: Primary qHTS Assay for Inhibitors of Recombinant Selenoprotein Glutathione Peroxidase 1 (GPX1) (AID 1845191); note: nearly all actives have a fitted effect of over 65% in size
# Sequence of Glutathione peroxidase 1 (Homo sapiens) (P07203 whole entry, looked up): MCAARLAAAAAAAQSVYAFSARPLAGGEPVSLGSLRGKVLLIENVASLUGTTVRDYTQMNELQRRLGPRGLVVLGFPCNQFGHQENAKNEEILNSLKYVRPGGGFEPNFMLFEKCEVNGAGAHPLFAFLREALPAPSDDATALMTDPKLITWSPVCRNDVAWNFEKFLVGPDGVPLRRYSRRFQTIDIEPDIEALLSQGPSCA
# Outline: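 GR-coupled assay: compounds preincubated 30 min at room temperature with GPX1, then reaction started with CHP; final 10 nM GPX1, 1 mM GSH, 0.5 mM CHP, 0.5 mM NADPH, 100 nM GR, 0.01% BSA, pH 7.5 Tris buffer. NADPH fluorescence (340/450 nm) read at 0 and 15 min.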
# [6] = target: Luciferin 4-monooxygenase (Photinus pyralis) (UniProt P08659); experiment: Primary firefly luciferase (FLuc) qHTS assay for identification of artifact compounds. (AID 1845220); settings: outcome: dose series up to 54.1 µM unless noted; note: nearly all actives have a fitted effect of over 60% in size
# Outline: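 Titrated compounds were incubated 15 min at RT, protected from light, with luciferin and ATP at 10 uM; reaction started with 10 nM FLuc, luminescence imaged at 5 min, and concentration-response fitted by Hill equation.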
# [7] = Primary fluorescence-based thiol-reactive (MSTI) qHTS assay for identification of artifact compounds. (AID 1845221); note: potency is the fitted concentration of half-maximal effect; nearly all actives have a fitted effect of over 65% in size
# Outline: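 Reactivity toward the thiol probe MSTI (4 uM) is scored by fluorescence at Ex/Em 525/598 nm after 1 h at room temperature. Acetyl-MSTI and MSTI define the activity scale.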
# [8] = system: Nanoluciferase (engineered Oplophorus gracilirostris luciferase); experiment: Primary Nanoluciferase (NLuc) qHTS assay for identification of artifact compounds. (AID 1845222);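 note: NLuc secreted into diluted conditioned medium of S16 cells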
# Outline: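 qHTS format, against NLuc in S16 cell-conditioned medium. Nano-Glo substrate 1:100 was added after 15 min at room temperature. Luminescence was taken after a further 5 min.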
# [9] = Primary redox qHTS assay for identification of artifact compounds. (AID 1845223)
# Outline: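 Amplex Red (25 uM) and HRP (250 mU/mL) in HBSS, with compounds for 15 min, then 250 uM DTT for 30 min, room temperature, dark. Fluorescence 525/598 nm read; normalized to DMSO and 10 uM DA3003; Hill fit.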
# C33A = experiment: Primary qHTS to identify gynecologic anti-cancer compounds using libraries of approved drugs and bioactive compounds (AID 1345084); settings: Gynecologic cancer cell panel viability, ATPlite luminescence, 48 h; series mostly up to 57.5 µM; note: nearly all actives have a fitted effect of over 55% in size
# Outline: (§1)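 Measured: luminescence after ATPlite addition (15 min, RT). Exposure: 48 h, 37 C, 5% CO2.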
# CAOV3 = experiment: as above; settings: Gynecologic cancer cell panel viability, ATPlite luminescence, 48 h; series mostly up to 57.5 µM
# Outline: as §1
# CASKI = experiment: as above; settings: Gynecologic cancer cell panel viability, ATPlite luminescence, 48 h; series mostly up to 57.5 µM
# Outline: as §1
# Es-2 = experiment: as above; settings: Gynecologic cancer cell panel viability, ATPlite luminescence, 48 h; series mostly up to 57.5 µM
# Outline: as §1
# HeLa = experiment: as above; settings: Gynecologic cancer cell panel viability, ATPlite luminescence, 48 h; series mostly up to 57.5 µM
# Outline: as §1
# JEG-3 = experiment: as above; settings: Gynecologic cancer cell panel viability, ATPlite luminescence, 48 h; series mostly up to 57.5 µM
# Outline: as §1
# OV90 = experiment: as above; settings: Gynecologic cancer cell panel viability, ATPlite luminescence, 48 h; series mostly up to 57.5 µM
# Outline: as §1
# Tov-21-G = experiment: as above; settings: Gynecologic cancer cell panel viability, ATPlite luminescence, 48 h; series mostly up to 57.5 µM
# Outline: as §1
# Tov112D = experiment: as above; settings: Gynecologic cancer cell panel viability, ATPlite luminescence, 48 h; series mostly up to 57.5 µM
# Outline: as §1
# [10] = Cytotoxicity counterscreen for inhibitors of SARS-CoV-2 cell entry (AID 1645845; calls by dose curve; note: nearly all actives have a fitted effect of over 50% in size)
# Outline: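 HEK293-ACE2 cells (Expi293F stably expressing human ACE2) seeded overnight, then compound for 1 h plus 48 h at 37C. Viability as ATP content by luminescence; normalized to wells with cells and media-only wells.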
# [11] = Primary qHTS to identify inhibitors of SARS-CoV-2 cell entry (AID 1645846; calls by dose curve; note: nearly all actives have a fitted effect of over 45% in size); settings: activity change, negative = inhibition: at 57.1 µM (top of the series) unless noted
# Outline: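 Luminescence readout (Bright-Glo luciferase) 48 h after pseudoparticle addition. HEK293-ACE2 cells, 1500/well; compound pre-incubation 1 h; Normalized to spike PP and bald PP.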
# CRL-7250 = normal cell line; experiment: qHTS assay to identify novel small-molecules to repurpose for Merkel cell carcinoma treatment (AID 1296009); settings: MCC and control cell lines, CellTiter-Glo viability, 72 h; series mostly up to 92 µM; note: nearly all actives have a fitted effect of over 60% in size
# Outline: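 Cells were treated for 72 hr at 37 degree celsius with compounds in 8- or 11-point dose response. Viability was read by CellTiter-Glo luminescence, normalized to no-cell (cytotoxicity) and DMSO controls.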
# [12] = qHTS Assay for Identifying Gametocytocidal Compounds (AID 743244);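 note: actives lower the fluorescent signal which means gametocytes are killed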; settings: P. falciparum 3D7 stage III-V gametocytes, alamarBlue, 72 h; max response: stronger effect = lower value
# Outline: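 Using 20,000 stage III–V 3D7 gametocytes per well, compounds were incubated 72 h under 37 °C/5% CO2. Viability was then assessed by 24 h alamarBlue reduction, measured fluorometrically at 525/598 nm.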
# [13] = qHTS for Inhibitors of the Functional Ribonucleoprotein Complex (vRNP) of Lassa (LASV) Arenavirus: LASV Primary Screen - GLuc reporter signal (AID 1347082; calls by dose curve; tested in HEK293 reporter line; note: nearly all actives have a fitted effect of over 60% in size)
# [14] = P-glycoprotein substrates identified in KB-3-1 adenocarcinoma cell line, qHTS therapeutic library screen (AID 1346986); note: nearly all actives have a fitted effect of over 60% in size
# Outline: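 KB-3-1 parental and colchicine-selected P-gp-overexpressing KB-8-5-11 cells (colchicine omitted during assay), 500 cells/well, dosed in dose-response for 72 h at 37 °C; CellTiter-Glo luminescence. Cytotoxic: curve class -1.1 to -2.4, max response >50%, AC50 < 10 uM.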
# [15] = Confirmatory qHTS for VERO E6 Cytotoxicity Assay: Counterscreen for SARS-CoV-2 CPE Assay (AID 1508605; calls by dose curve; note: nearly all actives have a fitted effect of over 60% in size)
# [16] = Confirmatory qHTS for activators (rescue) of SARS-CoV-2 Cytopathic Effect (CPE) (AID 1508606; calls by dose curve; note: potency is the fitted concentration of half-maximal effect; nearly all actives have a fitted effect of over 70% in size)
smiles,measurement,setting,value
C=CC(C)(C)C12C=C(O)C(=O)N3/C(=C\c4cnc[nH]4)C(=O)NC31N(OC)c1ccccc12 (centres undefined),Potency,[1],7.96 µM (active)
same,Potency,[2],inactive
same,Potency,[3],inactive
same,Potency,[4],10 µM (active)
same,Potency,[5],inactive
same,outcome,[6],inactive [at 25.7 µM]
same,Potency,[7],4.12 µM (active)
same,Potency,[8],inactive
same,Potency,[9],inactive
same,Potency,C33A,inactive
same,Potency,CAOV3,inactive
same,Potency,CASKI,inactive
same,Potency,Es-2,inactive
same,Potency,HeLa,inactive
same,Potency,JEG-3,inactive
same,Potency,OV90,inactive
same,Potency,Tov-21-G,inactive
same,Potency,Tov112D,inactive
Cc1cccc(Oc2cnc(=O)[nH]c2)c1,Potency,[10],inactive
same,"activity change, negative = inhibition",[11],-20%
same,Potency,CRL-7250,inactive
C#C[C@]1(OC(=O)CCCCCC)CC[C@H]2[C@@H]3CCC4=CC(=O)CC[C@@H]4[C@H]3CC[C@@]21C,max response,[12],-5.44% (inactive)
same,Potency,[1],20.6 µM (active)
COc1ccc(C2COc3cc(O)ccc3C2)c(OC)c1O (centres undefined),Potency,[13],inactive
COc1cc2c(ccc3c4cc(OC)c(OC)cc4c[n+](C)c23)cc1O,Potency,[13],inactive
Nc1ccn(CC(CO)OCP(=O)(O)O)c(=O)n1 (centres undefined),Potency,[14],inactive
same,Potency,[1],inactive
CC(=O)O[C@@H]1CC2C(C)(C)C(=O)C=C[C@]2(C)C2CC[C@]3(C)C(=CC(=O)O[C@H]3c3ccoc3)[C@@]21C (some centres undefined),Potency,[1],14.6 µM (active)
same,Potency,[15],inactive
same,Potency,[16],11.2 µM (active)
same,Potency,[5],inactive
Cc1cccc(-c2[nH]c(CNc3ccccc3F)nc2-c2ccc3ncnn3c2)n1,"activity change, negative = inhibition",[11],-32.1%
same,Potency,CRL-7250,inactive
CC=CC(=O)N(CC)c1ccccc1C,Potency,[13],inactive
